Laboratory results reported in PubChem BioAssay AID1326 (NMMLSC, 2008).
About 130 (0.068%) of roughly 190,000 compounds were called active. What follows is part of a selection rich in actives, with near analogues and random picks from the rest. Values without a mark were called inactive. No stated cut-off is given here; in the data, active means inhibition above about 40%; inactive means the rest.

Target: ATP-dependent translocase ABCB1 (Homo sapiens) (UniProt P08183)
Assay: ABCB1 efflux pump inhibitors, primary screen, cell-based, multiplex, flow cytometry, ABCG2 counter-screen (AID 1326);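 further: 0% = vehicle and 100% = reference inhibitor; higher value means more JC-1 retained so stronger ABCB1 efflux block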
Details: CCRF-Adr cells, JC-1 efflux, at 6.6 µM, hits give high values

ATP-dependent translocase ABCB1 (Homo sapiens), sequence (P08183 whole entry, looked up): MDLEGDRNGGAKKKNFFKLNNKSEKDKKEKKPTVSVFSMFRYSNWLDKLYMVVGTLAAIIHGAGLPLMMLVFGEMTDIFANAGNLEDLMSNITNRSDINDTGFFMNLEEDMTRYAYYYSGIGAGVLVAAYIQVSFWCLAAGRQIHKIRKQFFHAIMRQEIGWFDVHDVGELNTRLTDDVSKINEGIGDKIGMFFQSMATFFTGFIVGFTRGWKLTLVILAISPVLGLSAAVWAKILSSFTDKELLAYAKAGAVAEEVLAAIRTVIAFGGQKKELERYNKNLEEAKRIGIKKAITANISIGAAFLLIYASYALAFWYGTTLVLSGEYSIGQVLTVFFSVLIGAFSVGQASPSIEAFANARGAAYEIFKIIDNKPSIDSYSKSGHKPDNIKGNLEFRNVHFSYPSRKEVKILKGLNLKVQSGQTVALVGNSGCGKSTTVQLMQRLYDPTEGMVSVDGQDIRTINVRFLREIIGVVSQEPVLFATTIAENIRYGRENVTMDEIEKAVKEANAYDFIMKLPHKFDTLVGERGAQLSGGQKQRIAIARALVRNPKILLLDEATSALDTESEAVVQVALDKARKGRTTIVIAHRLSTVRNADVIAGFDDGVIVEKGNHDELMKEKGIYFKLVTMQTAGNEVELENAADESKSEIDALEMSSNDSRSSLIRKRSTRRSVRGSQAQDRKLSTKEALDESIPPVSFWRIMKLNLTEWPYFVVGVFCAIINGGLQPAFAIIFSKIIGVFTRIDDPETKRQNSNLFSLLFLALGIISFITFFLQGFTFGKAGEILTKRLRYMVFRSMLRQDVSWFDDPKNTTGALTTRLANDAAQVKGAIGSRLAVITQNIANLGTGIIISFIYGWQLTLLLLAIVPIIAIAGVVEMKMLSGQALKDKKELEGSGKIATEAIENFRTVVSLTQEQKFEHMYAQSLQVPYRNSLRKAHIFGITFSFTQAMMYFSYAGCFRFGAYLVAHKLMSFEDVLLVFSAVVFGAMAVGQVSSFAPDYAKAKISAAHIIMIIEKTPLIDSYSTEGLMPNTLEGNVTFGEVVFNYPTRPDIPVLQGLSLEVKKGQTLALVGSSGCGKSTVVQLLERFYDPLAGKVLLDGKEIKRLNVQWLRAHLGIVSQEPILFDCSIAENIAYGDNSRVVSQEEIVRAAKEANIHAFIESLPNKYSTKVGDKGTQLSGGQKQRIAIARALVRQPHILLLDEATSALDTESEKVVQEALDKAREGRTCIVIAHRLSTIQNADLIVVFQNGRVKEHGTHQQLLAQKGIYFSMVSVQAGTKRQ

Compound	inhibition
O=C(CN(c1cccc(Cl)c1)S(=O)(=O)c1ccccc1)NN=C1CCCC1	0.27%
COCCCNC(NC(=O)c1ccc(OC)cc1)C(Cl)(Cl)Cl (stereo not given)	0.77%
O=C1CN(C(=O)CN2C(=O)NC3(CCCCC3)C2=O)c2ccccc2N1	0.2%
CCC1SC(CC)C(=O)N(CC(=O)NC2CCCCC2)C1=O (stereo not given)	0.07%
O=S(=O)(c1ccc(-c2ccccc2)cc1)N1CCCC1	1.29%
COC(=O)c1ccc(C(NC(=O)OCc2ccccc2)/C(C)=C/[C@@H](C)C(=O)NCc2ccc(OC)c(OC)c2)cc1 (stereo not given in full)	9.15%
C#CCOCCOCCOCCNc1nc(N2CCN(C(=O)[C@H](CCCCN)n3cc([C@@H](N)C(C)CC)nn3)CC2)nc(N2CCN(C(=O)[C@H](Cc3ccc(O)cc3)n3cc([C@@H](N)C(C)CC)nn3)CC2)n1 (stereo not given in full)	0.44%
CCN1/C(=C\c2ccc3ccccc3[n+]2CC)Sc2cc(C)ccc21	19.6%
Cc1ccsc1C1C(C#N)=C(N)OC2=C1C(=O)CC(C)(C)C2 (stereo not given)	0.69%
Cc1sc2nc(COC(=O)C(NC(=O)c3ccc(Cl)cc3Cl)C(C)C)[nH]c(=O)c2c1C (stereo not given)	-0.58%
CNC(=S)N1CCC(NC(=O)C(Cc2ccc(F)cc2)NC(C)=O)CC1 (stereo not given)	0.7%
C=CCn1c(SCc2ccc(Cl)c(Cl)c2)nnc1C(CO)NC(=O)c1ccc(OC)cc1 (stereo not given)	1.4%
C/C(=N\Nc1ncc(Cl)cc1Cl)c1cccs1	0.7%
CCOC(=O)C1(C)NC(c2ccco2)C2C(=O)N(c3ccccc3)C(=O)C21 (stereo not given)	0.47%
NS(=O)(=O)c1ccc(CCNC(=O)c2ccc(Cl)cc2[N+](=O)[O-])cc1	1.3%
CN(C)CCOc1ccc(Cl)cc1C(C)(C)C	0.53%
CC(C)CN1CCNC(=O)C1CC(=O)N(C)CC1CCOCC1 (stereo not given)	0.15%
COCC(C)NCc1cc(Br)ccc1OC (stereo not given)	0.42%
N=C1C(c2nc3ccccc3s2)=C(O)CN1NC(=O)c1ccc([N+](=O)[O-])cc1	-0.23%
c1ccc2c(c1)OCCOCCOCCO2	0.51%

Compound	inhibition
COC(=O)CCC(=O)N1CCCC(CO)(Cc2ccccc2)C1 (stereo not given)	0.1%
Cc1ccc(C(=O)N/C(=C/c2cccnc2)C(=O)O)cc1	0.02%
CC(=O)c1ccc(NC(=O)C(C)NCc2ccc(Cl)cc2)cc1 (stereo not given)	0.85%
COc1ccc(Cl)cc1NC(=O)C(C)N1CCc2ccccc21 (stereo not given)	0.39%
NNc1nc2c(Cl)cccc2s1	-1.62%
COC(=O)c1nn(-c2cccc(Cl)c2)ccc1=O	-0.18%
Cc1cccc2cc(CN(Cc3cccs3)C(c3nnnn3C3CCCC3)C(C)C)c(=O)[nH]c12 (stereo not given)	61.7% (active)
Cc1ccccc1Nc1scc(-c2ccc(Br)cc2)[n+]1-c1ccccc1C	-2.63%
O=C1c2cccc3c([N+](=O)[O-])ccc(c23)C(=O)N1CC1CCCO1 (stereo not given)	0.98%
CC1=CC(=C(C#N)c2nc3ccccc3s2)C=C(C)N1c1ccc(F)cc1F	-0.7%
Cc1nnc(SCCCCSc2nnc(C)c(=O)[nH]2)[nH]c1=O	1.4%
Cc1ccc(C(NC(=O)N2CCCC2)C(Cl)(Cl)Cl)cc1F (stereo not given)	0.9%
COc1ccc(-n2nnnc2SCC(=O)NCc2cccs2)cc1	2.4%
CC(=O)Cc1nsc(NC(=O)c2ccc(Cl)cc2Cl)n1	-0.31%
COCCNC(=S)N/N=C/c1c(C)[nH]c2ccccc12	-0.55%
CSc1ccc(/C=N/NC(=O)c2cccc(Cl)c2)cc1	-0.32%
O=C(c1ccc(N2CCOCC2)c([N+](=O)[O-])c1)N1CCN(S(=O)(=O)c2cccs2)CC1	0.44%
CSc1ncccc1C(=O)N1CCCC(CCC(=O)NCc2ccccc2F)C1 (stereo not given)	-0.56%
COc1ccc(CCNC(=O)CSc2nc3[nH]ncc3c(=O)n2-c2cccc(C(F)(F)F)c2)cc1OC	0.5%
COC(=O)CC1=NN(c2nc(C)cc(C)n2)C(=O)C1	3.04%

Compound	inhibition
COc1cccc(OC)c1C(=O)OCC(=O)/C(C#N)=C(\C)N	0.08%
Cc1ccc(-n2c(SCC(=O)Nc3ncc(Cl)cc3Cl)nc3ccccc32)cc1	56.9% (active)
CC(=O)N(CN1C(=O)C2C3C=CC(C3)C2C1=O)c1cccc(Cl)c1 (stereo not given)	0.48%
CCc1ccc(Nc2nnc(SCC(=O)c3ccc4c(c3)NC(=O)CO4)s2)cc1	-0.13%
CCOc1ccc(C(=O)Nc2cccc(SC)c2)cc1	0.08%
Cc1ccccc1NC(=O)c1nn(-c2ccc(F)c(F)c2)ccc1=O	0.58%
NC(=O)COC(=O)c1sc2cc(F)ccc2c1Cl	-0.04%
CCN(CC)CCNS(=O)(=O)c1ccc(/C=C/C(=O)O)cc1	0.17%
Cc1c(CCO)sc[n+]1CC(=O)OC12CC3CC(CC(C3)C1)C2	0.29%
Cc1ccccc1C1=NC(C(F)(F)F)(C(F)(F)F)c2c(n(-c3ccc(F)cc3)c(=O)[nH]c2=O)N1	0%
CN(C)c1ccc(Nc2c3c4c(cccc4n(C)c2=O)C(=O)c2ccccc2-3)cc1	13.5%
CNC(=O)C(=O)N/N=C/c1ccccn1	-0.01%
CN(CC(=O)Nc1ccccc1F)CC(=O)Nc1ccccc1Br	-0.22%
NS(=O)(=O)c1ccc(NC(=O)/C=C/c2ccccc2Cl)cc1	0.51%
O=c1[nH]c2cccnc2n(CCNc2ncc(C(F)(F)F)cc2Cl)c1=O	0.11%
COc1cc2[nH]c(=O)n(Cc3ccc(C(=O)NC4CCN(Cc5ccccc5)CC4)cc3)c(=O)c2cc1OC	0%
C/C(=N\NC(=O)C(N)=O)c1ccc2c(c1)OCCO2	1.58%
COc1cccc(NC(=S)NC(=O)c2c(Cl)c(C)nn2C)c1	-0.45%
COc1cc(NC(=S)NCc2ccc(S(N)(=O)=O)cc2)cc(OC)c1	-0.49%
O=C(NNC(=S)NC(=O)c1cn(-c2ccccc2)nc1-c1ccccc1)c1ccncc1	-0.12%
